Test results: PubChem BioAssay (NCATS)
Activity calls are given as the source filed them. How the calls were made is not given here.
Potency means the concentration at half of the fitted maximal effect.

What follows are compounds tested on HIV-1 nucleocapsid protein NCp7 (binding to TG oligonucleotide) (assay: HIV Nucleocapsid (AID 346;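 further: potency is for inhibitors that block NC binding and lower polarization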)). Conditions: HIV-1 NC / fluorescein-TGTGTGTG probe, fluorescence polarization.
In short: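 HIV-1 NC (100 nM) binding to fluorescein-labelled ssDNA TG4xF (10 nM) in Hepes pH 7.5, 250mM NaCl, 1uM ZnCl2, TCEP and 2-mercaptoethanol; compounds pin-transferred, 1 hr room temperature, fluorescence polarization read on CCD imager.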
With `COCC(=O)N1CCC2(CC1)CCN(c1ncccn1)CC2` the Potency was > 20 µM (inactive).
In the case of `COc1ccc(-c2nc3cnc(N4CCOCC4)nc3n(C)c2=O)cc1`, the Potency is reported as > 20 µM (inactive).
For `COc1ccc(-c2nc3cnc(N4CCOCC4)nc3n(Cc3cccc(OC)c3)c2=O)cc1`, the Potency was > 20 µM (inactive).
`CN1CCN(c2ncc3nc(CCc4ccccc4)c(=O)n(Cc4cccs4)c3n2)CC1` was tested, and the Potency was > 20 µM (inactive).
In the case of `O=C(Oc1ccccc1)N1CCC2(CC1)CCN(c1cccc(-c3ccccc3)c1)CC2`, the Potency is reported as > 20 µM (inactive).
For `COc1ccc(NC(=O)N2CCCC3(CCN(C(=O)c4c(C)noc4C)CC3)C2)cc1`, the Potency was > 20 µM (inactive).
In the case of `CC(=O)N1CCC[C@@]2(CCN(Cc3nccs3)C2)C1`, the Potency is reported as > 20 µM (inactive).
With `COc1ccc(NC(=O)N2CC[C@@]3(CCCN(C(=O)c4cnccn4)C3)C2)cc1` the Potency was > 20 µM (inactive).
With `COc1ccc(C(=O)N2CCC3(CC2)CCN(c2ccccc2)CC3)cc1` the Potency was > 20 µM (inactive).
`COc1ccc(Oc2ncc3nc(-c4cccs4)c(=O)n(Cc4cccs4)c3n2)cc1` was tested, and the Potency was > 20 µM (inactive).
In the case of `N#Cc1cccc(NC(=O)N2CCCC3(CCN(C(=O)c4csnn4)CC3)C2)c1`, the Potency is reported as > 20 µM (inactive).
With `O=C(c1cc(C(F)(F)F)cc(C(F)(F)F)c1)N1CCC2(CCCN(c3ccncc3)C2)CC1` the Potency was > 20 µM (inactive).
In the case of `COc1ccccc1CN1CCC2(CC1)CCN(C(=O)c1c(C)noc1C)CC2`, the Potency is reported as > 20 µM (inactive).
With `COc1ccc(-c2nc3cncnc3n(-c3ccccc3)c2=O)cc1` the Potency was > 20 µM (inactive).
